Tau fluor cs – counter-screen for tau fibril formation inhibitors; tau K18 P301L Alexa594 fluorescence, heparin fibrillization; hit rate 0.93% among 280,000; Potency, µM (highest dose often 57.7 µM), for the others: at the top dose activity change, negative = decrease; also: potency is read from the fitted curve at half-maximal effect; nearly all actives have a fitted effect of over 55% in size
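Human K18 P301L tau (15 uM unlabeled plus 0.24 uM Alexa 594-labeled, final) in 100 mM sodium acetate pH 7 was mixed with compound and 20 uM heparin and incubated 6 hr at 37 C.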
FBPA coupling cs – coupling enzyme interference in Giardia aldolase counter-screen; coupling enzyme system counterscreen, AmpLite Red fluorescence; activity change, negative = inhibition, % at 58.2 µM, hits read low; hit rate 0.67% among 290,000; AID 2472; in the data active = activity change below about -30%
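Counterscreen of the coupled detection system alone, without aldolase: glyceraldehyde-3-phosphate coupling enzymes plus AmpLite Red readout. Compounds at 57.5 uM final, 10 min RT preincubation, 20 min RT reaction, fluorescence 525/598 nm.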
Tau FP inhib – inhibitors of human tau fibril formation. K18 P301L tau heparin fibrillization, Alexa594 FP, 6 h. P10636. AID 1468. hit rate 0.39% among 280,000. Potency, µM (titrated, usually from 57.7 µM), without a hit: at the highest dose activity, negative = inhibition, hits mostly inhibitors; also: potency is read from the fitted curve at half-maximal effect; nearly all actives have a fitted effect of over 55% in size
Target sequence (P10636 561-689 P618L limits assumed): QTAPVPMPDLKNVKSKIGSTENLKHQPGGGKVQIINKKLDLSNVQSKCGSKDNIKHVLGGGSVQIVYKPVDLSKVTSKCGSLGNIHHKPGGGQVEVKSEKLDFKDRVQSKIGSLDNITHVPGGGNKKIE
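Compound effects on tau fibrillization are measured by Alexa 594 fluorescence polarization (ex 555, em 632 nm). K18 P301L tau is used at 15 uM with 0.24 uM labeled tracer, and 20 uM heparin induces aggregation over 6 hr at 37 C.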
Tau ThT inhib – tau fibrillization inhibition (ThT binding); recombinant tau K18 P301L, heparin-induced fibrillization, ThT fluorescence; Potency, µM (top dose mostly 57.4 µM), without a hit: top-dose activity, negative = inhibition, usual class: inhibitors; P10636; hit rate 2.1% among 270,000; also: potency is read from the fitted curve at half-maximal effect; nearly all actives have a fitted effect of over 55% in size
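Using a mix of unlabeled (15 uM) and Alexa 594-labeled (0.24 uM) tau K18 P301L, heparin-triggered fibrillization over 6 hr at 37 C was scored by ThT fluorescence.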
Sfp inh – inhibitors of Bacillus subtilis Sfp phosphopantetheinyl transferase | Biochemical Sfp PPTase activity, qHTS | Potency, µM, for inactives: largest response in the series, negative = inhibition, most hits filed as inhibitors | hit rate 3.5% among 310,000;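 also: the enzyme is Sfp with the accession as filed and its product quenches rhodamine fluorescence; potency is read from the fitted curve at half-maximal effect; 0% = enzyme reaction without inhibitor and -100% = no enzyme wells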
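Step 1, compound plus 15 nM Sfp-PPTase, 15 min, room temperature. Step 2, add rhodamine-CoA (5 uM) and BHQ-2-YbbR (12.5 uM). Step 3, read 525/598 nm fluorescence at 0 and 30 min.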
Active calls of the source: *; ? = inconclusive; / = not tested or not shown; [ ] = dose if it differs, or a comment. An excerpt weighted towards active compounds, which were near 5.2% of everything screened. Unless noted, calls follow the shape of the dose curve; as a rule, active = well fitted curve in the direction sought with a large enough effect; inconclusive = small, poorly fitted or top-dose-only effect, or another doubt; inactive = no such curve, though single readings can be large; an effect the other way counts as inactive or inconclusive. Unless noted, % is scaled to controls: 0 for no effect and ±100 for the full control effect.

SMILES	Tau fluor cs	FBPA coupling cs	Tau FP inhib	Tau ThT inhib	Sfp inh
CCOC(=O)c1cc(C)n(CC2CCC(C(=O)Nc3cccc(C(C)=O)c3)CC2)c1C (stereo not given)	?	/	3%	-12%	/
O=c1cc(N2CCOCC2)oc2c(-c3ccccc3)cccc12	-10%	3	-6%	-9%	13%
CCSC[C@H](NC(=O)[C@H](C)N)C(=O)N[C@@H](CC(=O)O)C(=O)N[C@H](C(=O)N[C@@H](C)C(=O)N[C@H](C(=O)N[C@@H](CSCC)C(=O)N[C@H](C(=O)N[C@H](C(=O)N[C@@H](Cc1cnc[nH]1)C(=O)N[C@@H](CCCNC(=N)N)C(=O)N[C@@H](CC(C)C)C(=O)N[C@@H](C)C(=O)NCC(=O)N[C@@H](CC(C)C)C(=O)N[C@@H](CC(C)C)C(=O)N[C@@H](CO)C(=O)N[C@@H](CCCNC(=N)N)C(=O)N[C@@H](CO)C(=O)NCC(=O)NCC(=O)N[C@H](C(=O)N[C@H](C(=O)N[C@@H](CCCCN)C(=O)N[C@@H](CC(N)=O)C(=O)N[C@@H](CC(N)=O)C(=O)N[C@@H](Cc1ccccc1)C(=O)N[C@H](C(=O)N1CCC[C@H]1C(=O)N[C@H](C(=O)N[C@@H](CC(N)=O)C(=O)N[C@H](C(=O)NCC(=O)N[C@@H](CO)C(=O)N[C@@H](CCCCN)C(=O)N[C@@H](C)C(=O)N[C@@H](Cc1ccccc1)C(N)=O)C(C)C)[C@@H](C)O)C(C)C)C(C)C)C(C)C)[C@@H](C)O)C(C)C)[C@@H](C)O)[C@@H](C)O	/	-13	/	/	7%
O=C(Nc1cccc(Cl)c1)Nc1cccc(Cl)c1	-22%	-6	?	-10%	-3%
O=c1cc(CSc2nc3ccccc3[nH]2)c2ccccc2[nH]1	-13%	-11	-9%	-10%	-26%
Cc1ccc(N=c2c([N+](=O)[O-])nn(-c3ccc(Cl)cc3)n2O)cc1C	?	2	-3%	13µM*	?
COc1ccc(-c2ccc([C@H]3[C@@H]4C=CCC[C@@]4(C)C(=O)N3Cc3ccccc3)c(F)c2)cc1	2%	-1	-6%	-11%	32µM*
O=C(O)c1c(C(=O)O)c2ccccc2[nH]c1=O	-3%	-33*	-2%	-11%	18%
CCOC(=O)c1ccc(NC(=O)C2CCN(S(=O)(=O)Cc3ccccc3)CC2)cc1	-11%	/	-4%	?	/
O=C(O)CCc1ccc(-c2ccc(Cl)cc2)o1	-1%	11	4%	?	20µM*
CCOc1ccccc1CNC(=O)c1cnc2sc(N3CCC(C)CC3)nn2c1=O	-9%	/	-5%	-13%	/
COc1ccccc1CNc1ccnc(-c2cccc(NS(C)(=O)=O)c2)n1	/	-1	/	/	0%
COc1cccc(C2Nc3c(F)cc(Br)cc3C3C=CCC32)c1OC (stereo not given)	-28%	0	-8%	-17%	-12%
CCCn1c(CNc2ccccc2O)nc2ccccc21	?	-18	?	28µM*	?
CC(=O)N1CCN(C2=Nc3cccc4cccc2c34)CC1	3%	-47*	2%	?	-10%
Cc1ccc(N=Nc2c(=O)[nH]n3c(C)cc(C)nc23)cc1	-12%	-1	-5%	20µM*	-9%
Cc1cccc(NC(=O)CN2C(=O)S/C(=C\c3cc(C)n(C)c3C)C2=O)c1	?	-20	3%	?	56µM*
CCCNC(=O)c1ccc2nc(-c3ccccc3)c(-c3ccccc3)nc2c1	-21%	-2	-9%	-17%	7%
Cc1ccc(NC(=O)c2ccc(F)c(S(=O)(=O)NCCc3ccccc3)c2)cc1F	7.1µM*[quencher]	/	25µM*	10%	/
Cc1ccc2c(c1)c1c(n2C)-c2[nH]ncc2CC1	18µM*[quencher]	0	5%	?	12%
Cc1cc(/C=C2\C(=N)N3C(SCc4ccccc4)=NSC3=NC2=O)c(C)n1Cc1ccccc1	-7%	0	4%	-10%	-6%
Cc1ccccc1NC(=O)CSc1ncc2c(n1)-c1ccccc1N(C)S2(=O)=O	-16%	/	?	-3%	/
COc1ccc(-c2ccc(N(C)C)cc2)cc1C1C2C=CCC(C)C2C(=O)N1Cc1ccccc1 (stereo not given)	/	0	/	/	10%
O=C(N=Nc1c(O)n(Cc2ccccc2)c2ccccc12)c1cc2ccccc2cc1O	-23%	4	?	13µM*	?
CC(C)Oc1cccc(C(=O)NC(=S)Nc2ccc(N3CCN(C)CC3)cc2)c1	?	-4	?	?	71µM*
SMILES	Tau fluor cs	FBPA coupling cs	Tau FP inhib	Tau ThT inhib	Sfp inh
Cc1cccc(C(=O)N/N=C/c2ccc[nH]2)c1	-11%	-15	3%	?	9%
Cc1ccc(C)c(Nc2nn3c(=O)c4ccc(C(=O)N(C)Cc5ccccc5)cc4nc3s2)c1	-29%	/	-2%	?	/
COc1cc(C(=O)Nc2ccc3nc(N4CCN(C)CC4)cc(C)c3c2)cc(OC)c1OC	/	1	/	/	-3%
Cc1ccc(C(c2c(O)nc3n(c2=O)CCS3)c2c(O)nc3n(c2=O)CCS3)cc1	6%	9	1%	-17%	?
CCc1ccc(CNC(=O)CCc2c(C)nn(-c3ccc(N4CCCC4)nn3)c2C)cc1	-2%	/	-1%	-9%	/
O=C(NCCCN1CCN(c2ccc(F)cc2)CC1)c1cnn(-c2ccc(F)cc2)c1-n1cccc1	-12%	/	?	-11%	/
c1ccc(CN2CCC(Nc3nc(-c4cccs4)nc4ccccc34)CC2)cc1	?	-8	?	-10%	79µM*
COc1ccc(Nc2ccc(OC)cc2)cc1	?	-41*	?	10µM*	2.8µM*
CCOC(C)=O	/	/	/	/	13%
Cc1ccc(NC(=O)CSc2nncn2C)c(C)c1	-8%	/	-4%	-4%	/
CCOc1ccc(CCNC(=O)c2cc(Nc3ccc(C)cc3C)nc3ccccc23)cc1OCC	-21%	/	-1%	-2%	/
COc1cccc(-c2nnc(SCC(=O)NCc3ccc4c(c3)OCO4)n2Cc2ccco2)c1	-12%	3	2%	-17%	40µM*
Nc1ccccc1Nc1cc(-c2ccccc2)[nH]n1	?	-1	8%	14µM*	-2%
CCOC(=O)c1cc(C#N)c(SCC(N)=O)[nH]c1=O	-11%	-1	-14%	?	20µM*
Cc1ccc(Sc2ccc(N3CCC(C(=O)Nc4ccc(Cl)cc4)CC3)nn2)cc1	-16%	/	-15%	3%	/
c1ccc(SCc2nc(-c3ccncc3)n[nH]2)nc1	7%	5	5%	5%	-8%
Cc1ccc(O)c(C2=NCCNC(C(F)(F)F)=C2)c1	-12%	5	2%	-21%	7%
N#CC1=C(N)SC(N)=C(C#N)C1Cc1ccccc1	-15%	-1	-6%	?	?
S=c1[nH]nc(-c2ccco2)n1-c1ccccc1Cl	-9%	1	2%	-8%	-7%
CCOC(=O)c1ccc(NC(=O)c2cn(-c3ccccc3)nc2-c2ccc(OC)c(OC)c2)cc1	?	/	10µM*	?	/
Cc1c(CN(C)C)c2c(n1Cc1ccccc1)C(=O)c1ccc(Br)cc1-2	?	1	13%	16µM*	-18%
COC(=O)c1sc(=S)n(-c2ccccc2OC)c1N	-16%	3	1%	-15%	12%
CCCC[n+]1ccn(-c2nc3ccccc3nc2[N-]S(=O)(=O)c2ccccc2)c1	-18%	4	0%	-18%	8%
Cc1ccc(NC(=O)Cn2c(=O)n(Cc3nc(-c4ccccc4)no3)c(=O)c3cc4c(cc32)OCO4)cc1F	-17%	/	?	19%	/
NS(=O)(=O)c1ccc(CNC(=O)/C=C/c2ccco2)cc1	-11%	0	?	?	20µM*
CN=c1scc(-c2ccc([N+](=O)[O-])cc2)n1/N=C/c1ccco1	-29%	-1	-6%	3.5µM*	7%

Screening results (PubChem)
